Consider 18 compounds from PubChem BioAssay (NCATS).

Inconclusive results are not listed. Activity calls are given as the source filed them. Unless noted, the call rests on the fitted dose curve; in most records, active means well fitted curve in the direction sought with a large enough effect; inconclusive means small, poorly fitted or top-dose-only effect, or another doubt; inactive means no such curve, though single readings can be large; an effect the other way counts as inactive or inconclusive.

Assay [1] concerns the target Cytochrome P450 2C9 (Homo sapiens) (UniProt P11712). The assay can be described thus: qHTS Assay for Inhibitors and Substrates of Cytochrome P450 2C9 (AID 883). Further: nearly all actives have a fitted effect of over 60% in size. Further: potency means the concentration at half of the fitted maximal effect. In outline: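 Human CYP2C9 (10nM) with Luciferin-H at 100uM (its KM) in 25mM KPO4; compound preincubated 10 min at 37C, then NADPH regeneration for 60 min at 37C. Luciferin read by luminescence after detection reagent; normalized to 57uM sulphaphenazole as full inhibition.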

Assay [2] can be described thus: Confirmation and Secondary Assay for Modulators of Hemoglobin Beta Chain Splicing at IVS2 654 locus (AID 910).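 Further: HeLa cells stably carrying EGFP split by mutant beta-globin IVS2-654 intron; % of control where 0% means no effect.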 In outline: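 HeLa cells stably expressing EGFP interrupted by β-globin IVS2-654 intron, seeded overnight in Opti-MEM/2% FCS, then treated 2 days at 37 °C. Restored splicing read as total peak GFP intensity per well by laser scanning cytometry (488 nm excitation, 500–520 nm emission); 500 nM antisense PNA as control.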

Assay [3] concerns the target DNA dC->dU-editing enzyme APOBEC-3G (Homo sapiens) (UniProt Q9HC16). Description: qHTS for inhibitors of Vif-A3G interactions: Validation (AID 588379). Further: 0% is about no effect. In outline:
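HeLa cells stably expressing Vif and A3G-eYFP, 700 cells/well, incubated overnight at 37 deg C, then exposed to compound overnight at 37 deg C. Inhibition of Vif-mediated degradation read as increased yellow fluorescence (Ex 488/Em 500-530) by laser-scanning cytometry.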

Assay [4] in a line: qHTS Assay for Identifying Gametocytocidal Compounds (AID 743244). Further: potency means the concentration at half of the fitted maximal effect. Conditions: P. falciparum 3D7 stage III-V gametocytes, alamarBlue, 72 h; max response: stronger effect = lower value. Put shortly:
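Using 20,000 stage III–V 3D7 gametocytes per well, compounds were incubated 72 h under 37 °C/5% CO2. Viability was then assessed by 24 h alamarBlue reduction, measured fluorometrically at 525/598 nm.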

Assay [5] in a line: qHTS profiling for inhibitors of Plasmodium falciparum (3D7) proliferation (AID 743322).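 Further: infected erythrocytes exposed to compound for 72 h before lysis; 100% = DMSO vehicle wells and 0% = 0.29 µM artemisinin.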 The following applies: P. falciparum 3D7 proliferation; at 9.63 µM (top of the series). In outline:
(§1)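 Erythrocytes infected with P. falciparum (0.3% parasitemia, 2.5% hematocrit) incubated with compounds 72 h at 37 C, 5% CO2. Lysis with saponin/Triton buffer containing SYBR Green I, overnight at room temperature in the dark; DNA fluorescence (485/535 nm) normalised to 0.29 uM artemisinin and DMSO.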

Assay [6] is described as follows: qHTS profiling for inhibitors of Plasmodium falciparum (DD2) proliferation (AID 743323; call rule not given here). Conditions: lower = more inhibition; at 9.63 µM (top of the series). In outline:
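1536-well qHTS; infected RBCs 0.3% parasitemia/2.5% Hct final; cpd 72 h 37 C 5% CO2; lysis buffer + SYBR Green I, o/n RT dark; FI 485/535; norm. to 0.29 uM artemisinin and DMSO, plate-stack corrected.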

A short description of assay [7]: qHTS profiling for inhibitors of Plasmodium falciparum (HB3) proliferation (AID 743324).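 Further: 100% = DMSO vehicle wells and 0% = artemisinin-treated control wells.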 Conditions: Plasmodium falciparum HB3 blood-stage proliferation; at 9.63 µM (top of the series). Put shortly:
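P. falciparum HB3 grown in erythrocytes (0.3% parasitemia, 2.5% hematocrit final) with compound for 72 h at 37 C, 5% CO2. Parasite DNA detected by SYBR Green after saponin/triton lysis overnight; normalized to 0.29 uM artemisinin and DMSO.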

Assay [8] in a line: qHTS profiling of the MIPE4 collection as inhibitors of Plasmodium falciparum (3D7) proliferation (AID 743344; call rule not given here;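 further: scaled between DMSO vehicle wells and 0.29 µM artemisinin as full inhibition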). Conditions: P. falciparum 3D7 in erythrocytes, SYBR Green DNA fluorescence, 72 h; at 9.64 µM (top of the series). In outline:
as §1

A short description of assay [9]: qHTS profiling of the MIPE4 collection as inhibitors of Plasmodium falciparum (DD2) proliferation (AID 743345; call rule not given here). The following applies: P. falciparum Dd2 in erythrocytes, SYBR Green DNA, 72 h; at 9.64 µM (top of the series). Put shortly:
as §1

Assay [10] in a line: qHTS profiling of the MIPE4 collection as inhibitors of Plasmodium falciparum (DD2) proliferation (Rep 2) (AID 743346; call rule not given here). Conditions: P. falciparum Dd2 in erythrocytes, SYBR Green DNA, 72 h; at 9.64 µM (top of the series). Put shortly: as §1
The nature of assay [11]: qHTS profiling of the MIPE4 collection as inhibitors of Plasmodium falciparum (HB3) proliferation (AID 743347; call rule not given here;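 further: plate controls were DMSO vehicle wells for no effect and artemisinin wells for full effect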). Conditions: P. falciparum HB3 in erythrocytes, SYBR Green DNA, 72 h; at 9.64 µM (top of the series). In outline:
as §1

Assay [12] deals with Guanine nucleotide-binding protein G(i) subunit alpha-1 (Homo sapiens) (UniProt P63096). Description: qHTS Assay for Inhibitors of RGS12 GoLoco Motif Activity (Green Fluorophore) (AID 879).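 Further: 0% = labeled peptide with Gαi1 and full inhibition = labeled peptide alone without protein; negative values mean loss of peptide binding seen as reduced polarization.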 In outline: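 Fluorescence polarization assay: 50 nM Gαi1 with 10 nM FITC-labeled RGS12 GoLoco peptide in 10 mM Tris pH 7.5, 150 mM NaCl, 0.1 mM GDP, 0.05% NP40, 10 min at room temperature with compound.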
Sequence of Guanine nucleotide-binding protein G(i) subunit alpha-1 (Homo sapiens) (P63096 whole entry, looked up): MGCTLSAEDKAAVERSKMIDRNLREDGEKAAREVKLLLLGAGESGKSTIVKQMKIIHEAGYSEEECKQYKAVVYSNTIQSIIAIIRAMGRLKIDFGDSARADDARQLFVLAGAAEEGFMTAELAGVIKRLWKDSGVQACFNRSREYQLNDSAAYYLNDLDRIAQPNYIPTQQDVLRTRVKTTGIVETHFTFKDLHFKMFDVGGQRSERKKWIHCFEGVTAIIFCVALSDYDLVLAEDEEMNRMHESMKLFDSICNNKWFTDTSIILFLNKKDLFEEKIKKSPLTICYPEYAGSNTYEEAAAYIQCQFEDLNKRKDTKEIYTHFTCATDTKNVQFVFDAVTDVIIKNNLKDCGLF

Assay [13] can be described thus: qHTS Assay for Identification of Small Molecule Agonists for Thrombopoietin (TPO) Signaling Pathway (AID 917). Further: on the % scale 0 is the no-effect control and ±100 the full control effect. In outline:
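IL-3-dependent murine pro-B Ba/F3 cells, stably transfected with human TPO receptor and GpIIb-promoter luciferase, are incubated 24 hrs at 37 C with test compound and 26 pM TPO; luciferase signal is read after 10 min at room temperature.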

In assay [14] the target is Muscarinic acetylcholine receptor M1 (Rattus norvegicus) (UniProt P08482). Description: qHTS Assay for Antagonists of Acetylcholine Muscarinic M1 Receptor: Kinetic Measurement of Intracellular Calcium Response (AID 943). Further: nearly all actives have a fitted effect of over 75% in size. Put shortly: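 CHO cells expressing rat M1 receptor, Fluo-4 loaded, preincubated 10 min with compound, then stimulated with EC80 carbachol (100 nM final). Kinetic calcium fluorescence over 4 min; response taken as peak over basal signal.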
Sequence of Muscarinic acetylcholine receptor M1 (Rattus norvegicus) (P08482 whole entry, looked up): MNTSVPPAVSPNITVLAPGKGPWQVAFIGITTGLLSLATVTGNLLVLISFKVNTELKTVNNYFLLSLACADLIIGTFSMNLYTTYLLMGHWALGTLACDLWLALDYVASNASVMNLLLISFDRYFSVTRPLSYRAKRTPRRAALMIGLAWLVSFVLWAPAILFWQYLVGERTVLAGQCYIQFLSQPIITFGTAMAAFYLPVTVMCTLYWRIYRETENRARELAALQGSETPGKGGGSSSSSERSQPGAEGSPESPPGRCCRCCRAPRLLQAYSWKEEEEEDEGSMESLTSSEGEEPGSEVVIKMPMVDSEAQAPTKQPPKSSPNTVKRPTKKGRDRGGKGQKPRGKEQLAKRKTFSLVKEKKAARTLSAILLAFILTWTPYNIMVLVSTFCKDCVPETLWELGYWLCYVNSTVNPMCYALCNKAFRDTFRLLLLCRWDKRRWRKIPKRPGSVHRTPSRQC

The target is the same in assay [15]. Description: qHTS Assay for Antagonists of Acetylcholine Muscarinic M1 Receptor: Measurement of IP-One Response (AID 944). Further: nearly all actives have a fitted effect of over 75% in size. In outline:
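CHO cells stably expressing rat M1, pretreated 10 min with compound, then stimulated 30 min with carbachol at EC80 (200 nM) in LiCl-containing buffer pH 7.4; IP1 accumulation read by HTRF competition (665/620 nm).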

Assay [16] deals with Pyruvate kinase (Leishmania mexicana) (UniProt Q27686). Description: qHTS Validation Assay for Inhibitors of Leishmania Mexicana Pyruvate Kinase (AID 945).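 Further: 0% = DMSO only neutral control wells.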 Put shortly: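 qHTS eight-point titrations against 0.2 nM LmPYK (E451W) in imidazole buffer pH 7.2 with 0.5 mM PEP, 0.1 mM ADP; 1 h, room temperature. Readout: PKLight luminescence, normalized to neutral DMSO wells.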
Sequence of Pyruvate kinase (Leishmania mexicana) (Q27686 2-499 E452W): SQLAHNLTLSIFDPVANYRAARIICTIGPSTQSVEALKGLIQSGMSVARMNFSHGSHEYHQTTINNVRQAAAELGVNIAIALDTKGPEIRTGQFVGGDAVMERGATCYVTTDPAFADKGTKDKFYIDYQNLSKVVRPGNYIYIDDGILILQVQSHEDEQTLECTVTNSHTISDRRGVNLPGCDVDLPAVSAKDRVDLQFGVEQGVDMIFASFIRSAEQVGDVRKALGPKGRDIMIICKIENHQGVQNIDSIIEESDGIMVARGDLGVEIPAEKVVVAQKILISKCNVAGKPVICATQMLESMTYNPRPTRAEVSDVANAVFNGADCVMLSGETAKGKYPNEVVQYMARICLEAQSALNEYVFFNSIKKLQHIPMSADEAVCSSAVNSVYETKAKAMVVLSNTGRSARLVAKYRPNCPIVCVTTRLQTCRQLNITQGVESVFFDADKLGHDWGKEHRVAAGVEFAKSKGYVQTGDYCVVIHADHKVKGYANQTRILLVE
In assay [17] the target is Pyruvate kinase PKM (Homo sapiens) (UniProt P14618). Description: qHTS Assay for Activators of Human Muscle Pyruvate Kinase (AID 954; active means well fitted curve in the direction sought with a large enough effect, not every such curve was filed as active;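 further: 0% = uninhibited enzyme and -100% = no enzyme or full thiadiazolimine inhibition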). Put shortly:
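Reaction: 0.1 nM purified PKM2 with 0.5 mM phosphoenolpyruvate and 0.1 mM ADP, room temperature, 1 h. Readout: luciferase-based ATP luminescence after stop reagent. Activators judged against a 0.3 nM enzyme column.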

In assay [18] the target is Alpha-galactosidase A (Homo sapiens) (UniProt P06280). Description: Counterscreen for Glucocerebrosidase Inhibitors: qHTS Assay for Human alpha-Galactosidase at pH 4.5 (AID 992). Further: 0% is about no effect. In outline: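 Concentration-response curves (0.7 nM to 77 uM final) were modeled with the Hill equation to give AC50. Reactions: 2 nM enzyme, 80 uM fluorogenic alpha-galactoside, pH 4.5 citric acid buffer, 20 min, room temperature.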
Sequence of Alpha-galactosidase A (Homo sapiens) (P06280 whole entry, looked up): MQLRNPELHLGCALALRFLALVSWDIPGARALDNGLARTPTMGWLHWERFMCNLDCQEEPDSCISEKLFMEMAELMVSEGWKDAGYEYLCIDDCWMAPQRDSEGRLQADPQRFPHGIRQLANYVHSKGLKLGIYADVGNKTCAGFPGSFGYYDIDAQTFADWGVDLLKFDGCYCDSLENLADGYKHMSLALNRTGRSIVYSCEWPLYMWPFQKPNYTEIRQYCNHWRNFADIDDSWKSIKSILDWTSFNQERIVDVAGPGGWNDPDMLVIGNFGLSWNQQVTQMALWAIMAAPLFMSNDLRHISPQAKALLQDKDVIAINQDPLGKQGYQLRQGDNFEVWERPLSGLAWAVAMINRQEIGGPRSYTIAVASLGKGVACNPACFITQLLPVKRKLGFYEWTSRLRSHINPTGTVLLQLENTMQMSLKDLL

For assay [19], the target named is alpha-glucosidase (Oryza sativa, rice) (UniProt Q653V4). Description: Counterscreen for Glucocerebrosidase Inhibitors: qHTS Assay for Rice alpha-Glucosidase at pH 5.0 (AID 997).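 Further: 0% = full activity with enzyme and -100% = basal without enzyme.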 In outline: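 Rice alpha-glucosidase (4 nM final) with 400 uM 4-methylumbelliferyl-alpha-D-glucopyranoside in citrate buffer pH 5.0, 20 min at room temperature, stopped at pH 10; fluorescence 365/440 nm, compounds 0.7 nM–77 uM, AC50 from Hill fits.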

Sequence of Cytochrome P450 2C9 (Homo sapiens) (P11712 whole entry, looked up): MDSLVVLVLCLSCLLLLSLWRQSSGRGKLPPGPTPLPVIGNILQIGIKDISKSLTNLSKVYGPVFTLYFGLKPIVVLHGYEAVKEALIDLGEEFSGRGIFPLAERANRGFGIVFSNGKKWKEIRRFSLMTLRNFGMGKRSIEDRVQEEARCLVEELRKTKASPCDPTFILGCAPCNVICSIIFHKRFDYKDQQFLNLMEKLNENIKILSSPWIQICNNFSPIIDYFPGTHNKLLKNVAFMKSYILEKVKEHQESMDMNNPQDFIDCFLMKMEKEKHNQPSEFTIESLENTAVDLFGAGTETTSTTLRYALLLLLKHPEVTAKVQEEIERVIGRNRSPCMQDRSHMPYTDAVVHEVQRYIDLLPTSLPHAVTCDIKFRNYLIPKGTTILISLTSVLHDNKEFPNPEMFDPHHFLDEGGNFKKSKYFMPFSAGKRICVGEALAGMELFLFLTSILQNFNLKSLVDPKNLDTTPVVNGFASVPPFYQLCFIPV
Sequence of DNA dC->dU-editing enzyme APOBEC-3G (Homo sapiens) (Q9HC16 whole entry, looked up): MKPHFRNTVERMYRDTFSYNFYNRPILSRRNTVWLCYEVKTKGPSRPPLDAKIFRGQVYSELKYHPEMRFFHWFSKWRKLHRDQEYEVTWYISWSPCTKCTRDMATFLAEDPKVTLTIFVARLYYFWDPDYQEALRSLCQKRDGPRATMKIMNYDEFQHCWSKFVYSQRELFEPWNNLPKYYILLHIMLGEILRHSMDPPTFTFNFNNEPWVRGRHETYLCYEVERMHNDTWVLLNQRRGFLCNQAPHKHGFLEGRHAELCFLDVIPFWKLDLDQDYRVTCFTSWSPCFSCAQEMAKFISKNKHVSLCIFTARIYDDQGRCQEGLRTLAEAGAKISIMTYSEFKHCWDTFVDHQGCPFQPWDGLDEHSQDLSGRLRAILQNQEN
Sequence of Pyruvate kinase PKM (Homo sapiens) (P14618 whole entry, looked up): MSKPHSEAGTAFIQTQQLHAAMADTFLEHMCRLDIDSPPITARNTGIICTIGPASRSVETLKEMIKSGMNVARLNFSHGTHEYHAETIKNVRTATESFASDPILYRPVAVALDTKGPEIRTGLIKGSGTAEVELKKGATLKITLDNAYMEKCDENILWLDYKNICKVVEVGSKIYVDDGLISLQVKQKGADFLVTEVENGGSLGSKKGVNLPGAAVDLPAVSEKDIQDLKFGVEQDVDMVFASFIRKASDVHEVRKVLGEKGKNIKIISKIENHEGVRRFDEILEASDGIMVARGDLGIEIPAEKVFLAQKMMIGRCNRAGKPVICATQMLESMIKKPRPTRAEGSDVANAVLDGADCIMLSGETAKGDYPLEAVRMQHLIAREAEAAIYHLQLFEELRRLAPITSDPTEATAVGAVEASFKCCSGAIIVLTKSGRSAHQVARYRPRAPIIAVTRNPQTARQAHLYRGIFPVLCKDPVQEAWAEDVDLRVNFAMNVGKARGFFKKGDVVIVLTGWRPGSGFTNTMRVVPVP

Take `C[C@@]1(O)CCOC(=O)C1`: the Potency result in [1] is “inactive”. Turning to `CC(C)(N=NC(C)(C)C(=N)N)C(=N)N`, the Potency entry in [2] is “inactive”.

Consider `N#Cc1cccc(-c2cncnc2-n2ccnc2)c1`, for which the Potency entry in [2] was “inactive”.

As to `Clc1ccc(CC[C@H](Cn2ccnc2)Sc2c(Cl)cccc2Cl)cc1`, the Potency in [1] was 12.6 nM (active). In the case of `COc1cc2cc3c4cc(OC)c(OC)cc4cc[n+]3c(C)c2cc1OC`, the Potency result in [2] was “inactive”.

Take `Nc1ccn([C@@H]2CC[C@H](CO)O2)c(=O)n1`: the Potency result in assay [1] was “inactive”. On to `Clc1ccc([C@H](Cn2ccnc2)OCc2csc3c(Cl)cccc23)c(Cl)c1`, for which, in assay [1], the Potency was 316 nM (active).

As to `C[C@H]1CC[C@@H]2[C@@H](C)[C@H]3[C@H](C[C@H]4[C@@H]5CC=C6C[C@@H](O[C@]7(O[C@H]8O[C@@H](C)[C@@H](O)[C@@H](O)[C@@H]8O)C[C@@H](O[C@@H]8O[C@H](CO)[C@@H](O)[C@H](O)[C@@H]8O)[C@@H](O)[C@H](CO)O7)CC[C@]6(C)[C@H]5CC[C@@]34C)N2C1`, the Potency result in [1] is “inactive”. In the case of `CS(=O)(=O)Nc1cccc(-c2nc(Nc3ccc(F)cc3)c3ccccc3n2)c1`, in assay [2], the Potency entry was “inactive”. On to `CC(=C(CCOP(=O)(O)O)SC(=O)c1ccccc1)N(C=O)Cc1cnc(C)nc1N`, for which, in assay [2], the Potency result is “inactive”. On to `CS(=O)(=O)Nc1cccc(-c2nc(Nc3ccccc3)c3ccccc3n2)c1`, for which, in [2], the Potency result is “inactive”. Turning to `C[C@@H](C(=O)O)c1ccc(N2Cc3ccccc3C2=O)cc1`, the Potency entry in assay [1] is “inactive”. For the compound `Fc1ccc(Nc2nc(-c3cccnc3)nc3ccccc23)cc1`, the Potency entry in assay [2] is “inactive”. With `Cc1ccc2c(c1)c1c3n2CCN[C@H]3CCC1`, the call in assay [3] was inactive.

As for `COc1ccc([C@@H]2CC(=O)c3c(O)cc(O)cc3O2)cc1O`, the outcome in [3] was inactive. Regarding `O[C@H](c1cc(C(F)(F)F)nc2c(C(F)(F)F)cccc12)[C@H]1CCCCN1`, the Potency in [4] was 89.4 nM (active). In addition, the remaining parasite growth % (stronger effect = lower value) in assay [5] is -0.0865%. Moreover, in assay [6], the activity, percent of control was found to be 1.34%. This compound also displayed a remaining proliferation (% of control), lower = more inhibition in assay [7] of 0.677%. In assay [8], this compound returned a parasite growth, % of DMSO control of 8.08%. Further, in assay [9], the parasite growth remaining, % of DMSO control (lower = more inhibition) was determined as 8.4%. In [10], this compound registered a parasite growth, % of control (lower = inhibition) of 18.7%. The compound further showed a growth, % of control in [11] of 4.87%. On to `CC(=O)/C(C)=N\O`, for which the compound was classed as inactive in assay [12], in assay [13], in assay [14], in [15], in assay [16] and in assay [17]. The outcome in assay [18], in assay [19] and in assay [3] was inactive. Regarding `COc1cc(C2Oc3cc(C4Oc5cc(O)cc(O)c5C(=O)C4O)ccc3OC2CO)ccc1O` (stereo not drawn), the Potency entry in [2] was “inactive”.
